Assay [1] in a line: yeast TOR pathway RPL19A-GFP modulators, primary screen, cell-based, S. cerevisiae, multiplex flow cytometry (AID 1862; in the data active = percent of DMSO control GFP below about 86%;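 note: lower values mimic rapamycin by blocking the RPL19A rise seen in DMSO cells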). To be noted: S. cerevisiae RPL19A-GFP strain, flow cytometry fluorescence, 3 h; at 10 µM; stronger effect = lower value.
A short description of assay [2]: modulators of MEP2-GFP levels in yeast, primary screen, S. cerevisiae, multiplex flow cytometry (AID 1867;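 active = GFP response, as percent of the DMSO control, above the screen-wide mean plus 3 SD, about 139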;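 note: median GFP channel fluorescence of barcode-gated MEP2-GFP cells measured by flow cytometry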). To be noted: S. cerevisiae MEP2-GFP strain, 3 h, at 10 µM, stronger effect = higher value, 100% means same as DMSO wells.
The nature of assay [3]: modulators of CIT2-GFP expression in yeast, primary screen, S. cerevisiae, GFP fusion, multiplex flow cytometry (AID 1870;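 active = percent response above a set limit, the screen-wide mean plus 3 SD, cut at about 130% in these data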;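 note: barcoded CIT2-GFP strain pooled with four other GFP strains with rapamycin as positive control; median GFP fluorescence per well over plate mean of DMSO wells so 100% = DMSO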). As to conditions: 3 h, at 10 µM, stronger effect = higher value.
A short description of assay [4]: modulators of LAP4-GFP expression in yeast, primary screen, S. cerevisiae, multiplex flow cytometry (AID 1873;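 active = GFP signal, as percent of the solvent control, above the screen mean plus 3 SD, about 149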). As to conditions: 3 h, at 10 µM, stronger effect = higher value.
Assay [5] is described as follows: modulators of AGP1-GFP expression in yeast TOR pathway, primary screen, cell-based, multiplex flow cytometry, S. cerevisiae (AID 1887;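 active = GFP signal above the screen-wide mean plus 3 SD, that is over about 124.5% of the solvent control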;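 note: AGP1-GFP fusion strain of S. cerevisiae within a five-strain barcoded multiplex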). As to conditions: 3 h, at 10 µM, stronger effect = higher value.
The nature of assay [6]: inhibitors of CD8+ T cell-vesicle binding, pilot screen, LFA-1/ICAM-1 modulator project, MLPCN validation set, flow cytometry (AID 2523;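 active = response below a set limit, under 55% cells CD8-positive and vesicle-bound, and CD8 cells' 90th-percentile brightness under 279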;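 for vesicle binding response: mean PE anti-B7-1 fluorescence of CD8+ cells relative to row control; 100% = QL9-loaded vesicles with DMSO vehicle in the same plate row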). To be noted: 2C mouse CD8+ T cells, at 7 µM, stronger effect = lower value; double positive events: measured here: CD8+/vesicle+ event percentage.
Assay [7] has as its target Integrin beta-1 (Homo sapiens) + Integrin alpha-4 (Homo sapiens) (UniProt P13612+P05556). The assay can be described thus: inhibition of HUTS-21 binding to VLA-4, pilot screen, VLA-4 allosteric modulator project, U937 cells, HUTS-21 mAb, flow cytometry, validation set (AID 2674;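 active = inhibition above 50%, about 3 SD of the validation set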;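 note: antibody binding induced by the VLA-4 ligand LDV present at three times its Kd; 0% = LDV ligand with antibody and no compound and 100% = antibody without LDV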). As to conditions: HUTS-21 LIBS mAb binding, at 6.7 µM, stronger effect = higher value, binding induced by LDV ligand.

Assay [8] is described as follows: superoxide lowering in aged yeast cells, pilot screen, validation compound set (AID 2706;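 active = superoxide response below 65% of plate, a cut near 3 SD across the whole screen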;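 note: yeast exposed to compound for one week at 30 degrees C before staining; 100% = mean of all compound wells on the same plate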). To be noted: S. cerevisiae aging, superoxide DHE fluorescence; at 10 µM; stronger effect = lower value.
Assay [9] deals with Beta-adrenergic receptor kinase 1 (Homo sapiens) (UniProt P25098). As to the kind of experiment: GRK2 binders displacing RNA aptamer, biochemical, validation, human GRK2, bead flow cytometry (AID 488806). As to conditions: bead-bound GRK2, FAM-aptamer displacement, at 10 µM, stronger effect = higher value.
Beta-adrenergic receptor kinase 1 (Homo sapiens), sequence (P25098 whole entry, looked up): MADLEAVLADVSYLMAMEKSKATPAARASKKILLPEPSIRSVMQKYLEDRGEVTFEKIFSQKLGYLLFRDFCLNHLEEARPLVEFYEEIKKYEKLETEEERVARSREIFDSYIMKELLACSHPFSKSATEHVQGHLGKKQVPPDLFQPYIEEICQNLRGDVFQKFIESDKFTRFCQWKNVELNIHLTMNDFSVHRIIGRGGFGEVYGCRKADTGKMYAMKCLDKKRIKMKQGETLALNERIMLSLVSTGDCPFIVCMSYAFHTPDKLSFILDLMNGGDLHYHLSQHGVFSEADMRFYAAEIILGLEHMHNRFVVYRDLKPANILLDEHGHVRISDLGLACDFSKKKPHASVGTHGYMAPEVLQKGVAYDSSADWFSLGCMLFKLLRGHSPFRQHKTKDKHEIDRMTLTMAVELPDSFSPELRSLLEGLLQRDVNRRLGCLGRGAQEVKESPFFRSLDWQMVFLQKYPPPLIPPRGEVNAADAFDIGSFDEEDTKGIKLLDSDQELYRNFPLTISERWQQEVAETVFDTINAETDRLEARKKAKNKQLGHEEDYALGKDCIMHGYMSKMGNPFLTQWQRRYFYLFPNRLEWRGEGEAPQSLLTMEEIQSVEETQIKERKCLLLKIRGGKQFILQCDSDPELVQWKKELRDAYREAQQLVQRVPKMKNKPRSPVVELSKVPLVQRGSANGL
Assay [10] deals with Beta-2 adrenergic receptor (Homo sapiens) (UniProt P07550). As to the kind of experiment: beta2AR agonists driving receptor internalization, pilot screen, cell-based, FAP fluorogen, flow cytometry, validation set (AID 504459;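 active = percent response above 42, roughly 3 SD of non-fluorescent test compounds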;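 note: agonist-driven loss of surface beta2AR via internalization measured by FAP dye flow cytometry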). To be noted: Am2.2-beta2AR cells, FAP surface receptor flow cytometry; at 10 µM; stronger effect = higher value.
Beta-2 adrenergic receptor (Homo sapiens), sequence (P07550 whole entry, looked up): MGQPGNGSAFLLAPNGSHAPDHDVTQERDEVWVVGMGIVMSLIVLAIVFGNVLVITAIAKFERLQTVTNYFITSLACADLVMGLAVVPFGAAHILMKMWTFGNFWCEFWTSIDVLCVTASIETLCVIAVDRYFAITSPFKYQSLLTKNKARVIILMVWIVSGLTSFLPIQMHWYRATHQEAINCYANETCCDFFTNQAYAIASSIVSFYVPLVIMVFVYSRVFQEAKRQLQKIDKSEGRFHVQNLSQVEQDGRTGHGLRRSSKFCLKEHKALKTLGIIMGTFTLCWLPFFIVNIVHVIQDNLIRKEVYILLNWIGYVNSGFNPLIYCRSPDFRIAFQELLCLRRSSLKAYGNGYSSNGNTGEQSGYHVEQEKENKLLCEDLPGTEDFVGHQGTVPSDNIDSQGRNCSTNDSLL
In assay [11] the target is AP-2 complex subunit beta (Homo sapiens) (UniProt P63010). As to the kind of experiment: inhibitors of arrestin peptide binding to AP2, pilot screen, biochemical, validation set, GST-AP2 beads, flow cytometry (AID 504541;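 active = inhibition above 54%, about 3 SD of non-fluorescent compounds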;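 note: AP2 carries R879A mutation and is captured from E. coli lysate; bead-bound FITC arrestin peptide fluorescence measuring arrestin peptide binding to AP2; 0% = DMSO wells and 100% = excess unlabeled arrestin peptide control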). To be noted: FITC arrestin peptide, at 10 µM, stronger effect = higher value, AP2 beta2 appendage fragment, R879A mutant.
AP-2 complex subunit beta (Homo sapiens), sequence (P63010 whole entry, looked up, the tested form may be a part, one chain of several): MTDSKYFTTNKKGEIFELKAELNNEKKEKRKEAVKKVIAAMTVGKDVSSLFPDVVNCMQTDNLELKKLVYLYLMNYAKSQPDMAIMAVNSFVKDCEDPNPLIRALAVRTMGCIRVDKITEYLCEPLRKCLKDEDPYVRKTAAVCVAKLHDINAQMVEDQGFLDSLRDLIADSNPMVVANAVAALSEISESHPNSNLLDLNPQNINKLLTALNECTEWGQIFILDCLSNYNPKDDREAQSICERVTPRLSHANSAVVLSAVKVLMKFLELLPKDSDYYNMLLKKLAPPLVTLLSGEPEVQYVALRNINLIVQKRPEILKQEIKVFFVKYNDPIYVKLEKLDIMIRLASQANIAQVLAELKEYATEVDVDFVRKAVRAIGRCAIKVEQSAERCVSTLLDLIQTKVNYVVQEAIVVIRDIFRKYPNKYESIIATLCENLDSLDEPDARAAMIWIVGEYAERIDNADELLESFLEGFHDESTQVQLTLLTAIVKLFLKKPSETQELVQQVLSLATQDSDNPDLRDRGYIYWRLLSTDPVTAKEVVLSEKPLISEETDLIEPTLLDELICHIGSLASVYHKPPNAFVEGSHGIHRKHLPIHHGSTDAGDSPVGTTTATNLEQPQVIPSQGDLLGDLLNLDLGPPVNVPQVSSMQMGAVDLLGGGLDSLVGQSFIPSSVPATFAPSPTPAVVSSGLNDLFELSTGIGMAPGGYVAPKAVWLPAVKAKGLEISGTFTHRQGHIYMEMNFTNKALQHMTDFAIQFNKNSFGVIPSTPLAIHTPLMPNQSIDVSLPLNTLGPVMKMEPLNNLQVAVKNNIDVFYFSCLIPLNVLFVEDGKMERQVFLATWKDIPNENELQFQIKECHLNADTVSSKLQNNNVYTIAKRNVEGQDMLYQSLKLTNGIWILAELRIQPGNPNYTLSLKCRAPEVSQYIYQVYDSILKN
Assay [12] in a line: yeast V-ATPase proton transport modulators, S. cerevisiae, pHLuorin, HTS validation (AID 504600; in the data active = response above about 15%;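 note: plate controls were DMSO for no effect and reference compound for full effect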). As to conditions: S. cerevisiae pHLuorin cytosolic pH, at 10 µM, stronger effect = higher value.
Assay [13] concerns anti-desmoglein-3 scFv antibody binding to human DSG3. As to the kind of experiment: inhibitors of anti-DSG3 scFv binding to DSG3, pilot screen, biochemical, validation compound set, bead-based, flow cytometry (AID 588368;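 active = binding below the plate cutoff, the plate median minus 3 SD, with a reading above zero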;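 note: signal is the median channel fluorescence of bead-bound GFP antibody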). To be noted: Protein G beads, DSG3-Fc, scFv-GFP binding, at 10 µM, stronger effect = lower value.
Assay [14] can be described thus: inhibitors of fungal efflux pumps CDR1, CDR2, MDR1, pilot screen, validation compound set, multiplex, phenotypic (AID 588506;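 active = efflux inhibition above 0.42, the validation set average plus 4 SD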;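 note: Nile Red retained in cells so higher fluorescence means more efflux inhibition; 0 = negative control wells and 1 = enniatin B 25 µM full block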). To be noted: S. cerevisiae pump-expressing triplex, Nile Red efflux flow cytometry; at 10 µM; stronger effect = higher value; the pumps come from Candida albicans.
Assay [15] deals with ATP-binding cassette sub-family B member 6 (Homo sapiens) (UniProt Q9NP58). The assay can be described thus: ABCB6 transporter inhibitors, pilot screen, K562-ABCB6 cells, flow cytometry, validation set (AID 588550;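 active = inhibition above the screen-wide mean plus 3 SD, about 51%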;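 note: 0% = DMSO wells and 100% = benzethonium chloride 70 µM positive control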). As to conditions: K562-ABCB6 porphyrin accumulation, 1 h, at 10 µM, stronger effect = higher value.
ATP-binding cassette sub-family B member 6 (Homo sapiens), sequence (Q9NP58 whole entry, looked up): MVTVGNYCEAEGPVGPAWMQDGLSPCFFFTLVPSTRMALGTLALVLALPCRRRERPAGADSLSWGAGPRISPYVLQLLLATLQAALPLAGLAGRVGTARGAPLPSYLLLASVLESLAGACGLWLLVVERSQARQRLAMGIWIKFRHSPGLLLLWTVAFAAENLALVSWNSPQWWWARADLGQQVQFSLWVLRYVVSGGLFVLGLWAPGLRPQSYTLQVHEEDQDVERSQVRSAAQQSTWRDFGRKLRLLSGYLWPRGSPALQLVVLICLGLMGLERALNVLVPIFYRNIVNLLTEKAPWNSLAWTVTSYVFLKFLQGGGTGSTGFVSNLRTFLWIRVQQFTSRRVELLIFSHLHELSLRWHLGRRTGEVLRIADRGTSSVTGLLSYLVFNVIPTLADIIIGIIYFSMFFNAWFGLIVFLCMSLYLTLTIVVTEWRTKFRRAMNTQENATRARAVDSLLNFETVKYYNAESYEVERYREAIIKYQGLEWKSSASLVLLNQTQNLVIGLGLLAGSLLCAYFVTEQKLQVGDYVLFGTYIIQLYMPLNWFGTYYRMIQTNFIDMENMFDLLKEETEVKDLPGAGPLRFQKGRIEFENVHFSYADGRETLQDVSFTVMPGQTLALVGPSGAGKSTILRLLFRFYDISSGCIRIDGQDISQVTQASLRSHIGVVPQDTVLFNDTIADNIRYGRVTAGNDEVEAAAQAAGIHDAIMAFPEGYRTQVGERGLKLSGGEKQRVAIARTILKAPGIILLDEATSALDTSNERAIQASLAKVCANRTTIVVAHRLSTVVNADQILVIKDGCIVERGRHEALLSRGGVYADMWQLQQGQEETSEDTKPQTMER
Assay [16] is described as follows: promoters of myeloid differentiation in arrested cells, primary screen, cell-based, GFP/MAC1 double positive, flow cytometry, validation set (AID 588685;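 active = differentiation response of at least 50%, scaled between solvent and reference control, from cells with both markers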;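 note: compound exposure lasts four days before antibody staining and flow analysis; 0% = DMSO wells and 100% = 5 µM fulvestrant positive control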). To be noted: ER-HoxA9 marrow cells, stronger effect = higher value, normalized: vehicle 0, fulvestrant 100.

Results filed as inconclusive are left out. Active and inactive are the calls of the source.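 Rule for the calls, unless noted: active = aptamer binding inhibition above 30%, about 3 SD of noise from non-fluorescent compounds; inactive = inhibition at or below 30%.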

Integrin beta-1 (Homo sapiens) + Integrin alpha-4 (Homo sapiens), sequence (P05556 whole entry, looked up): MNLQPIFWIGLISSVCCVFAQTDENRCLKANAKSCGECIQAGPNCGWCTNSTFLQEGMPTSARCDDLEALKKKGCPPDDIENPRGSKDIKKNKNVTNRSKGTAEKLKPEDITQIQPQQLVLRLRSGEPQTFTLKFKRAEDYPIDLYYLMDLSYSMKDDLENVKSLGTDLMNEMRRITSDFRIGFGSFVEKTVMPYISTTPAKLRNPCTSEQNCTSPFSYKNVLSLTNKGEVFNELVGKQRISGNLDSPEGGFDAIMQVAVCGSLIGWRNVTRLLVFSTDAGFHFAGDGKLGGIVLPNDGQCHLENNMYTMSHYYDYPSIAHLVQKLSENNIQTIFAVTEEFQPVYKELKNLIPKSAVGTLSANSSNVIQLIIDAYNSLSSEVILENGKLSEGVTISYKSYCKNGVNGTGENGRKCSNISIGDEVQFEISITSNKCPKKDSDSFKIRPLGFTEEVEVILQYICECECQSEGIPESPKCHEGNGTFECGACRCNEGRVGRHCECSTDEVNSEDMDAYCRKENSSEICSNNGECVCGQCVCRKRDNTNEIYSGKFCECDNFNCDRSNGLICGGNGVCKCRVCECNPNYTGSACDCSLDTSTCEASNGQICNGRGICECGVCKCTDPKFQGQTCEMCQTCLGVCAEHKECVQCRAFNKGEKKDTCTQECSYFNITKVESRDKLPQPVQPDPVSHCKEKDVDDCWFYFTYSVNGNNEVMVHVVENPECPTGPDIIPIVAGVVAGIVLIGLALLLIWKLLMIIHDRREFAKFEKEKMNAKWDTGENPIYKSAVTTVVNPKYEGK
Integrin beta-1 (Homo sapiens) + Integrin alpha-4 (Homo sapiens), sequence (P13612 whole entry, looked up): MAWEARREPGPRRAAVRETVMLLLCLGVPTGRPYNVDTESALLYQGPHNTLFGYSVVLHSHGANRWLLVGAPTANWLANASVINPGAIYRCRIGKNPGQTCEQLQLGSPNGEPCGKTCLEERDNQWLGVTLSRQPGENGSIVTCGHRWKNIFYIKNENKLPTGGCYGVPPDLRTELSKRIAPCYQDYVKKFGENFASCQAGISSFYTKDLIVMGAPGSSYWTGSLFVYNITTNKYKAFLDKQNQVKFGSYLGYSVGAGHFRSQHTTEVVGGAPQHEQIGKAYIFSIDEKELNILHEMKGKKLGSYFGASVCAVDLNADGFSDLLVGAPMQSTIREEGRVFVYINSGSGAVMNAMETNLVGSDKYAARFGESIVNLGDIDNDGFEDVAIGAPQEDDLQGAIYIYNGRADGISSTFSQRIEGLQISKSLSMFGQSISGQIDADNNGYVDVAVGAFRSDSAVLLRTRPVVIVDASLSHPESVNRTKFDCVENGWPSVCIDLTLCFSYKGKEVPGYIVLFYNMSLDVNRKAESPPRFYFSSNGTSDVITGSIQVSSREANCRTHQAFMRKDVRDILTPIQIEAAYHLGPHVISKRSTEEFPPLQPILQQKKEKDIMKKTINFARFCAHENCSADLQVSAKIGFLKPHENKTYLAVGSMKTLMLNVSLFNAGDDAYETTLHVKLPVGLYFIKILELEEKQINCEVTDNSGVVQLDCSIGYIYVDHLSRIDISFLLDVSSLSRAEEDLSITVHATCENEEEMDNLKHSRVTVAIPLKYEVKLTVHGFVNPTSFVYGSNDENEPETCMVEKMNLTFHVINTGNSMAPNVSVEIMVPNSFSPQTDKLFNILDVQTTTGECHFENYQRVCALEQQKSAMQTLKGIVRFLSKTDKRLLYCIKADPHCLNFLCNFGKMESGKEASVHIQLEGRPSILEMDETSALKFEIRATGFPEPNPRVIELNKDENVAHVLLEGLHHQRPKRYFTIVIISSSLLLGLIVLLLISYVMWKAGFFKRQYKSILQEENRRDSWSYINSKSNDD

On to `CC(=O)c1c[nH]c2ccc(C)cc2c1=O`, for which the percent of DMSO control GFP in [1] was 97.4% (inactive). The GFP response vs DMSO in assay [2] was 99.6% (inactive); in assay [4], 114% (inactive). The percent response of DMSO control in [3] is 97.7% (inactive). The GFP response, % of DMSO in assay [5] is 94.9% (inactive). The double positive events in assay [6] came to 60.8%. In [6], the vesicle binding response is 228% (inactive). The inhibition is -85.1% (inactive) in assay [7], 34.1% (inactive) in assay [11] and 1% (inactive) in assay [15]. The superoxide response (% of plate) in assay [8] was 104% (inactive). In [9], the aptamer binding inhibition was 0% (inactive). Also, the values for the response in assay [10] and in [12] were -3.59% (inactive) and -1.39% (inactive), respectively. Also, the binding (% of control) in [13] is 101% (inactive). Besides, the efflux inhibition (fraction of control) in [14] is -0.31 (inactive). For the same compound, the differentiation response in [16] was -18.4% (inactive).

For the compound `CC1(C)CC(C(CC(=O)N2CCCC2)Cc2ccccc2)CCO1` (stereo not given), the percent of DMSO control GFP in assay [1] is 100% (inactive). The GFP response vs DMSO is 99.7% (inactive) in assay [2] and 102% (inactive) in assay [4]. Moreover, in assay [3], the percent response of DMSO control was 104% (inactive). For the same compound, the GFP response, % of DMSO in [5] was 106% (inactive). This compound came in with a double positive events in [6] of 62.9%. In assay [6], the vesicle binding response was 118% (inactive). In addition, the inhibition was -2.43% (inactive) in [7], 21.8% (inactive) in [11] and 18% (inactive) in [15]. In addition, the superoxide response (% of plate) in assay [8] was 107% (inactive). Also, the aptamer binding inhibition in assay [9] was -2% (inactive). Moreover, the response was -11% (inactive) in assay [10] and -8.82% (inactive) in [12]. Further, the binding (% of control) in [13] is 103% (inactive). In addition, the efflux inhibition (fraction of control) in assay [14] is 0.36 (inactive). The differentiation response in assay [16] was 15.9% (inactive).

Take `CC1(C)CC(=O)C2=C(C1)c1c(ccc3ccccc13)NC2c1ccco1` (stereo not given): in assay [1], the percent of DMSO control GFP was 98.8% (inactive). Besides, the values for the GFP response vs DMSO in [2] and in [4] were 105% (inactive) and 123% (inactive), respectively. Also, the percent response of DMSO control in [3] was 93.9% (inactive). The GFP response, % of DMSO in assay [5] is 99.5% (inactive). This compound showed a double positive events in assay [6] of 57%. Besides, the vesicle binding response in [6] is 182% (inactive). Further, the figures for the inhibition in assay [7], in assay [11] and in [15] were -8.62% (inactive), 13.8% (inactive) and 3% (inactive), respectively. Moreover, the superoxide response (% of plate) in assay [8] was 107% (inactive). The aptamer binding inhibition in [9] is 6% (inactive). The values for the response in assay [10] and in assay [12] were 14.4% (inactive) and 1.12% (inactive), respectively. Moreover, in assay [13], the binding (% of control) was 104% (inactive). In addition, the efflux inhibition (fraction of control) in assay [14] is -0.06 (inactive). For the same compound, the differentiation response in [16] was 28% (inactive).

Consider `COCC1CCCN(Cc2cn[nH]c2-c2cc3ccccc3o2)C1` (stereo not given), for which the percent of DMSO control GFP in [1] is 95.9% (inactive). For the same compound, the figures for the GFP response vs DMSO in assay [2] and in assay [4] were 109% (inactive) and 115% (inactive), respectively. Further, the percent response of DMSO control in [3] is 83.4% (inactive). In assay [5], the GFP response, % of DMSO was 102% (inactive). The compound also returned a double positive events in assay [6] of 63.3%. Besides, the vesicle binding response in [6] is 181% (inactive). For the same compound, the inhibition in [7] was -14.1% (inactive); in assay [11] it was 0.03% (inactive); in assay [15] it was 7% (inactive). Also, the superoxide response (% of plate) in [8] is 98.3% (inactive). Also, the aptamer binding inhibition in assay [9] was 2% (inactive). Besides, the results for the response in [10] and in assay [12] were -14.2% (inactive) and 1.33% (inactive), respectively. Further, in [13], the binding (% of control) is 99.9% (inactive). Moreover, in assay [14], the efflux inhibition (fraction of control) was 0.05 (inactive). For the same compound, the differentiation response in assay [16] was 5.6% (inactive).

In the case of `NC(N)=N/N=C/c1c(Cl)cccc1Cl`, the percent of DMSO control GFP in assay [1] was 102% (inactive). The GFP response vs DMSO was 105% (inactive) in assay [2] and 101% (inactive) in [4]. Further, in assay [3], the percent response of DMSO control is 105% (inactive). Also, in assay [5], the GFP response, % of DMSO was 108% (inactive). The same compound displayed a double positive events in [6] of 67.2%. Further, the vesicle binding response in assay [6] was 169% (inactive). The inhibition in [7] is -11.8% (inactive); in assay [11], 5.82% (inactive); in [15], -5% (inactive). Further, the superoxide response (% of plate) in assay [8] is 81.5% (inactive). The aptamer binding inhibition in assay [9] is -4% (inactive). For the same compound, the response is -0.34% (inactive) in assay [10] and -3.91% (inactive) in assay [12]. Further, the binding (% of control) in assay [13] was 99.4% (inactive). Further, in [14], the efflux inhibition (fraction of control) is -0.085 (inactive). In addition, the differentiation response in [16] was -13.3% (inactive).

Values taken from PubChem BioAssay.
